# Screens (PubChem BioAssay)
# FMDV antiviral – blocks foot and mouth disease virus; FMDV antiviral cell-based qHTS; Potency, µM (series often up to 57.9 µM), inactives show at the highest dose activity change, negative = inhibition, actives largely listed as inhibitors; 1.2% of 410,000 active; AID 1159524; calls by dose curve; tested in HEK293T cells; further: read-out not given here; potency means the concentration at half of the fitted maximal effect; nearly all actives have a fitted effect of over 45% in size
# HCMV inh – blocks human cytomegalovirus replication; HFF cells, HCMV-luciferase reporter, 72 h; stronger effect = lower value; activity change, negative = inhibition, % at 57.5 µM; 4.5% of 410,000 active; in the data active means activity change below about -60%; inconclusive means no clear call, values can overlap the other calls; inactive means above about -39%
#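 Compounds were evaluated in HFFs infected with an HCMV luciferase reporter virus (MOI 1 PFU/cell). Luciferase in lysates collected 72 h post infection served as the replication measure.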
# VACV mCherry inh – vaccinia inhibition (mCherry reporter) | Vaccinia virus mCherry reporter infection, fluorescence | Potency, µM (highest dose often 36.5 µM), for the others: top-dose activity change, negative = inhibition, most hits filed as inhibitors | 0.63% of 310,000 active; calls by dose curve; tested in A549 cells; further: potency means the concentration at half of the fitted maximal effect; nearly all actives have a fitted effect of over 35% in size
# Vaccinia Venus – inhibitors of vaccinia virus (Venus reporter) | Vaccinia virus Venus reporter expression, fluorescence | Potency, µM (series often up to 36.5 µM), for the others: top-dose activity change, negative = inhibition, usual class: inhibitors | 0.46% of 330,000 active | AID 720580; calls by dose curve; tested in A549 cells; further: potency means the concentration at half of the fitted maximal effect; nearly all actives have a fitted effect of over 30% in size
# HCV inhibitor – inhibitors of hepatitis C virus infection | Huh7.5.1 HCVcc-Cre infection, luciferase reporter, 44 h | Potency, µM (top dose mostly 41.8 µM), without a hit: at the highest dose activity change, negative = inhibition, most hits filed as inhibitors | 3.4% of 340,000 active | AID 651820; further: potency means the concentration at half of the fitted maximal effect
#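 Luciferase read-out (15 sec integration) after a 15 min room-temperature substrate step quantifies HCVcc-Cre infection. Cells, 1,000 per well, had compound added 4 h post-plating, then virus at ~0.5 moi, and were cultured 44 h.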
# Giardia FBPA inh-1 – Giardia lamblia aldolase inhibition; A8B2U2; purified Giardia FBPA; Potency, µM (top dose mostly 59.6 µM), without a hit: at the top dose activity, negative = inhibition, actives largely listed as inhibitors; 0.71% of 290,000 active; AID 2451; further: potency means the concentration at half of the fitted maximal effect; nearly all actives have a fitted effect of over 55% in size
#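 40 nM FBPA preincubated 10 min at RT with compound (up to 57.5 uM final), then substrate plus GAPDH/TPI/NAD/arsenate coupling and diaphorase/resazurin added. Fluorescence read after 20 min at RT, 525/598 nm.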
# Giardia growth – inhibitors of Giardia lamblia growth; Potency, µM (highest dose often 57.5 µM), for inactives: top-dose activity change, negative = inhibition, hits mostly inhibitors; Giardia lamblia trophozoite growth inhibition; shares compounds with Giardia FBPA inh-1; 5% of 1,500 active;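 further: potency means the concentration at half of the fitted maximal effect; trophozoites exposed to compound for 48 h at 37 °C; nearly all actives have a fitted effect of over 70% in size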
# Mammal cell tox – mammalian cytotoxicity of Giardia aldolase inhibitor hits; mammalian cell viability counter-screen, qHTS; Potency, µM (titrated, usually from 57.5 µM), inactives show at the top dose viability change, negative = toxicity, hits mostly inhibitors; shares compounds with Giardia FBPA inh-1; 4% of 1,500 active;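 further: Chinese hamster ovary cells used as mammalian cytotoxicity surrogate; viability measured as cellular ATP by luminescence; potency means the concentration at half of the fitted maximal effect; compound exposure lasted 48 h before reading; nearly all actives have a fitted effect of over 60% in size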
# Giardia FBPA inh-2 – confirmation of Giardia fructose-bisphosphate aldolase inhibitors | shares compounds with Giardia FBPA inh-1 | purified Giardia aldolase enzyme activity, qHTS | Potency, µM (titrated, usually from 57.5 µM), without a hit: top-dose activity change, negative = inhibition, most hits filed as inhibitors | 5% of 1,500 active; further: potency means the concentration at half of the fitted maximal effect; nearly all actives have a fitted effect of over 45% in size
# Rabbit aldolase – blocks rabbit muscle aldolase in Giardia aldolase selectivity test. shares compounds with Giardia FBPA inh-1. Rabbit muscle FBPA enzyme inhibition, selectivity counter-screen. Potency, µM (titrated, usually from 57.5 µM), inactives show top-dose activity, negative = inhibition, hits mostly inhibitors. 4% of 1,500 active. AID 2794; further: potency means the concentration at half of the fitted maximal effect; nearly all actives have a fitted effect of over 60% in size
# Target sequence (P00883 whole entry, looked up): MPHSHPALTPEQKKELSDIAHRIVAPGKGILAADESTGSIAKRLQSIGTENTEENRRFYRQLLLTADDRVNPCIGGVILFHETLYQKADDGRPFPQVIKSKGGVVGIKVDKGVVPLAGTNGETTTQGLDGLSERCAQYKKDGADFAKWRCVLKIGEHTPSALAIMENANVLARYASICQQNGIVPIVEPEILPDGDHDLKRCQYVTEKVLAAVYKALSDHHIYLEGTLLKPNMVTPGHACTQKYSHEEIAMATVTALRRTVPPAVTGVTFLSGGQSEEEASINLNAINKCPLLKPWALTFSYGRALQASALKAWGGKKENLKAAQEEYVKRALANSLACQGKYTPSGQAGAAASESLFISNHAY
# GAPDH coupling – GAPDH inhibition flagged for Giardia aldolase hits. shares compounds with Giardia FBPA inh-1. GAPDH coupling enzyme counterscreen, biochemical, qHTS. Potency, µM (top dose mostly 57.5 µM), for inactives: at the highest dose activity change, negative = inhibition, actives largely listed as inhibitors. 6% of 1,500 active. AID 2795; further: potency means the concentration at half of the fitted maximal effect; nearly all actives have a fitted effect of over 55% in size
# * = called active by the depositor; i = inactive; ? = inconclusive; / = no result given; [ ] = dose if it differs, or a comment. Only some compounds are listed: those with a hit (about 7.5% of all), similar ones and a draw of the others. Unless noted, the call rests on the fitted dose curve; in most records, active means well fitted curve in the direction sought with a large enough effect; inconclusive means small, poorly fitted or top-dose-only effect, or another doubt; inactive means no such curve, though single readings can be large; an effect the other way counts as inactive or inconclusive. On the % scale 0 is the no-effect control and ±100 the full control effect.
SMILES,FMDV antiviral,HCMV inh,VACV mCherry inh,Vaccinia Venus,HCV inhibitor,Giardia FBPA inh-1,Giardia growth,Mammal cell tox,Giardia FBPA inh-2,Rabbit aldolase,GAPDH coupling
O=C(O)c1ccc2cccc(O)c2n1,1%,14,3%,-6%,20%,2.2µM*,?,21%,?,-28%,?
Cc1cccc(-n2nnc(C(=O)Nc3ccc(F)cc3)c2N)c1,22%,114,i,-17%,?,-1%,/,/,/,/,/
COc1ccc(-n2c(-c3ccco3)nc3c(cnn3-c3ccccc3C)c2=O)cc1,?,?,-7%,-11%,-6%,-5%,/,/,/,/,/
O=C(CSc1cc(Cl)ccc1Cl)Nc1ccc(N2CCOCC2)cc1,-8%,-33,/,/,?,/,/,/,/,/,/
O=C(Nc1ccccc1)Oc1ccc[nH]c1=O,12%,-39,/,/,15%,1.4µM*,13%[38.3 µM],?,0.23µM*,0.73µM*,2.6µM*
CCOC(=O)c1[nH]c(C)c(CCC(=O)Nc2cccc(SC)c2)c1C,-15%,-16,-16%,-19%,/,/,/,/,/,/,/
CCOc1cc(C2CC(=O)Nc3nc(SCc4ccccc4)[nH]c(=O)c32)ccc1O (centres undefined),-8%,19,-21%,-10%,/,/,/,/,/,/,/
O=c1[nH]c(=S)[nH]c2sccc12,75%,58,-1%,-18%,9%,7.1µM*,-6%[38.3 µM],-6%,-12%,-15%,-9%
CC(=O)N1CCCC1c1nc2ccccc2n1Cc1ccccc1Cl (centres undefined),-8%,2,-5%,-8%,/,/,/,/,/,/,/
CCN(CC)S(=O)(=O)c1ccc(C(=O)NC(=S)N(CCC#N)Cc2cccnc2)cc1,12%,73,-7%,-11%,22%,13µM*,?,5%,4%,5%,10%
COc1ccccc1N1CCN(c2ccc(=O)n(CC(=O)NCc3ccc(F)cc3)n2)CC1,?,-1,-11%,-7%,/,/,/,/,/,/,/
Cc1cc(O)c(C(C)C)cc1N=Cc1cc([N+](=O)[O-])ccc1O,-12%,-23,/,/,23%,?,18%[38.3 µM],?,9.2µM*,13µM*,16µM*
CCN1C(=O)C(c2nnnn2-c2c(C)cccc2C)N(CCc2ccccc2)C1=O (centres undefined),/,-8,/,/,/,/,/,/,/,/,/
CCn1c(CN2CCCCC2)nc2cc(NC(=O)COc3cc(C)ccc3C(C)C)ccc21,?,-19,-29%,-17%,/,/,/,/,/,/,/
C=CCn1c(SCC(=O)c2ccc(O)c(O)c2)nnc1-c1ccccc1OC,-17%,-9,-17%,0%,?,3.2µM*,?,?,-19%,-18%,8%
Cn1c(=O)c2c(nc(NN=C3CCCC3)n2C)n(C)c1=O,39%,-14,/,/,-20%,16µM*,11%,-4%,-12%,2%,-4%
COc1ccc(Nc2cc(C)c3ccc(O)cc3n2)cc1,4%,-40,/,/,?,-25%,-1%[38.3 µM],12%,?,?,?
CC1CC(C)CN(CCCNC(=O)CN2C(=O)c3cccnc3Oc3ccc(Cl)cc32)C1 (centres undefined),-8%,0,-9%,?,6%,/,/,/,/,/,/
O=c1[nH]c(=S)c2ncn(-c3ccccc3)c2[nH]1,-5%,-16,-8%,3%,9%,10µM*,10%,7%,3%,3%,7%
